High-throughput results deposited in PubChem BioAssay by National Center for Advancing Translational Sciences (NCATS).
An excerpt weighted towards active compounds, which were near 11% of everything screened.
HP1b binding inh: blocks HP1-beta chromodomain binding to methylated histone tails; P83916; AlphaScreen HP1-beta / biotin-H3K9me3 peptide binding; Potency, µM (titrated, usually from 114 µM), without a hit: at the highest dose activity change, negative = inhibition, actives largely listed as inhibitors; actives 0.56% (n = 390,000); note: potency is the fitted concentration of half-maximal effect; nearly all actives have a fitted effect of over 70% in size
Target sequence (P83916 whole entry, looked up): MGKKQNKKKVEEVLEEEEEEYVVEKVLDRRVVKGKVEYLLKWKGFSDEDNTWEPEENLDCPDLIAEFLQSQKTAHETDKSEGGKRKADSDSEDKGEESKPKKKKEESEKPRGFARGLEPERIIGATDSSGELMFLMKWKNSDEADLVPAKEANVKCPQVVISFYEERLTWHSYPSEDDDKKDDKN
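AlphaScreen: HP1-beta (50 nM) preformed 30 min with biotin-H3(1-18)K9me3 peptide (50 nM) in PBS pH 7.4, 0.01% Tween-20. Compound added for 30 min at RT, then streptavidin donor/nickel chelate acceptor beads (10 ug/mL) for 30 min.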
BAZ2B inh: inhibitors of human BAZ2B bromodomain; Q9UIF8; AlphaScreen BAZ2B-H3K14Ac peptide displacement; Potency, µM (doses to about 114 µM), without a hit: at the top dose activity change, negative = inhibition, usual class: inhibitors; actives 4.4% (n = 360,000); AID 504333; note: potency is the fitted concentration of half-maximal effect; % is set by controls: 0 for no effect and ±100 for the full control effect; nearly all actives have a fitted effect of over 60% in size
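Multi-concentration screen (max 110 uM) measuring displacement of acetylated histone H3 peptide from BAZ2B by AlphaScreen, using 50 nM protein, 50 nM peptide and 10 ug/mL streptavidin donor plus Ni-chelate acceptor beads.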
L3MBTL1 block: blocks human L3MBTL1. AlphaScreen L3MBTL1–H3K9me1 peptide binding. Potency, µM (series often up to 57.1 µM), for the others: at the highest dose activity, negative = inhibition, actives largely listed as inhibitors. Q9Y468. actives 0.66% (n = 230,000); note: potency is the fitted concentration of half-maximal effect; % is set by controls: 0 for no effect and ±100 for the full control effect; nearly all actives have a fitted effect of over 60% in size
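Displacement of a biotinylated histone H3(1-15) peptide monomethylated at Lys9 (75 nM) from L3MBTL1 (50 nM) was measured by AlphaScreen after a 30 min room-temperature compound incubation; cefsulodin titration served as intraplate control.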
PI5P4K alpha inh: PI5P4K alpha (human) kinase inhibition; max response, %; P48426; PI5P4Kalpha enzyme, ADP-Glo luminescence, 60 min; stronger effect = lower value; actives 1.2% (n = 330,000); active = max response of -50% or lower; inconclusive = between -30% and -50%; inactive = -30% or higher; note: value at the top dose of about 77 µM; % is set by controls: 0 for no effect and ±100 for the full control effect
Target sequence (P48426 whole entry, looked up): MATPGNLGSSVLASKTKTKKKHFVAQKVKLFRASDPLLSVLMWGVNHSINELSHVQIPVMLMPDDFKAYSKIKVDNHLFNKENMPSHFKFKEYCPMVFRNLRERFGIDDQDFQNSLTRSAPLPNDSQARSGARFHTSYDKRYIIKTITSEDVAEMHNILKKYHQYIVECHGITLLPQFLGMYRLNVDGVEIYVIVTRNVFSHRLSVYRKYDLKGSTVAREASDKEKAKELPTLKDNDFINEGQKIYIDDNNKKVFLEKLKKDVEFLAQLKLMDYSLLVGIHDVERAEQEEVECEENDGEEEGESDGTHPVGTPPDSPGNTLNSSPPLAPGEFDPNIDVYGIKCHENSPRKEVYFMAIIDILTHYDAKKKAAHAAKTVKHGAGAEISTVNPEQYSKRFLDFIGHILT
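Compounds were pin-transferred onto PI5P4Kalpha and substrate in HEPES pH 7.4 buffer with EGTA, CHAPS and 5% DMSO. ATP (5 microM final) started the reaction, which ran 60 minutes at room temperature before ADP-Glo detection.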
G9a block: blocks human histone lysine methyltransferase G9a | Q96KQ7 | actives 8.8% (n = 350,000) | G9a H3K9 monomethylation, AlphaScreen, 2 h | Potency, µM (doses to about 102 µM), inactives show at the top dose activity, negative = inhibition, hits mostly inhibitors; note: potency is the fitted concentration of half-maximal effect; % is set by controls: 0 for no effect and ±100 for the full control effect; nearly all actives have a fitted effect of over 75% in size
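Chemiluminescent proximity detection of H3K9 monomethylation, read after 10 min bead incubation in the dark. Reaction: 20 nM G9a, 500 nM biotin-H3K9 peptide, 20 uM SAM cofactor, 2 h, room temperature, following 15 min enzyme-compound preincubation.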
JMJD2A Tudor inh: JMJD2A Tudor domain (human) inhibition; Potency, µM (top dose mostly 114 µM), inactives show top-dose activity change, negative = inhibition, actives largely listed as inhibitors; AID 504339; AlphaScreen JMJD2A-Tudor / H3K4me3 peptide binding; actives 4.4% (n = 390,000); note: potency is the fitted concentration of half-maximal effect; % is set by controls: 0 for no effect and ±100 for the full control effect; nearly all actives have a fitted effect of over 50% in size
The depositor's hits bear a star; ? = inconclusive; · = no result shown; ! = not confirmed by another sample; [ ] = dose if it differs, or a comment. Unless noted, calls come from the whole dose curve; as a rule, active = well fitted inhibition curve with a large enough effect; inconclusive = small, poorly fitted or top-dose-only effect; inactive = no such curve, though single readings can be large or run the other way.

SMILES	HP1b binding inh	BAZ2B inh	L3MBTL1 block	PI5P4K alpha inh	G9a block	JMJD2A Tudor inh
CCS(=O)(=O)n1nc(-c2ccco2)nc1NCc1ccc(C(C)C)cc1	11%	-30%	·	·	?	-6%
CC(=O)NNC(=S)Nc1cccc(F)c1	19%	0%	7%	3	13µM*	-4%
CCOC(=O)c1cccc(NC(=O)CC2C(=O)N(c3ccc(OC)cc3)C(=O)N2C2CCCC2)c1 (stereo unspecified)	33%	-17%	·	·	-35%[59 µM]	-25%
Cc1nn2c(=O)cc(COC(=O)c3ccc(NC(=O)c4ccc(C(C)(C)C)cc4)cc3)nc2s1	20%	-7%	·	·	-5%[59 µM]	?
CC(C)N1CCc2c(sc(NC(=O)c3nc4ccccc4s3)c2C(N)=O)C1	-1%	-36%	-5%	-22	45µM*	?
CCCC(=O)NC(=S)Nc1ccccc1C(=O)OC	-8%	9%[57.1 µM]	-2%	-10	40µM*	-16%[11.4 µM]
CCCCN(CC)CCCNC(=O)c1c(C)oc2ncnc(N3CCOCC3)c12	17%	9%[57.1 µM]	·	·	-1%[59 µM]	-17%
CCc1ccc2[nH]c(=O)c(CN(Cc3cccs3)Cc3nnnn3Cc3ccccc3)cc2c1	13%[57 µM]	·	·	·	·	-27%[57.1 µM]
Cc1ccc(NC(=O)CSc2ncn[nH]2)cc1	26%	-4%	·	0	-7%	3%[57.1 µM]
CC(C)NCC(O)c1ccc(O)c(O)c1 (stereo unspecified)	11%	-27%	·	-4	14µM*!	-7%
COc1ccc(C=CC(=O)c2ccc(OCc3ccccc3)c(OC)c2)cc1OC	·	·	·	0	·	·
CCc1nc(NCc2ccccn2)c2oc3ccccc3c2n1	35%	?	5%	2	25µM*	-23%
CCCCC[C@H](O)/C=C/[C@H]1[C@H](O)CC(O)[C@@H]1C/C=C\CCCC(=O)O (stereo partly specified)	·	·	·	·	38%[59 µM]	·
CC1CCN(C(=O)C2c3ccccc3C(=O)N3CCc4ccccc4C23)CC1 (stereo unspecified)	21%	0%	7%	·	-33%	?
Cc1cccc(N2CCN(C(=S)c3ccc([N+](=O)[O-])cc3)CC2)c1	32µM*	11µM*	?	-14	4µM*	40µM*
CN(Cc1ccccc1)C(=C(Cl)Cl)/C(=C1/NCCN1C)[N+](=O)[O-]	28%	-33%	14%	5	50µM*	-4%
COc1ccc(C(=O)/C=C/C(=O)N(Cc2ccccc2)C(C(=O)NC2CCCCC2)c2ccncc2)c(O)c1 (stereo unspecified)	15%	?	-4%	-5	4%[59 µM]	-30%
Cc1ccc(NC(=O)c2ccc(-n3nncc3-c3ccccc3)cc2)cc1	3%[57 µM]	·	·	·	·	-15%[57.1 µM]
CC(=O)c1ccc2c(c1)C1C=CCC1C(c1ccc(S(=O)(=O)N3CCOCC3)cc1)N2 (stereo unspecified)	6%	?	-18%	-65*	?	-32%
Cc1ccc(Nc2ccc(S(=O)(=O)N3CCOCC3)cc2[N+](=O)[O-])c(C)c1	?	10µM*	?	-1	35µM*	?
Cc1ccnc2c(N3C(=O)C4C5c6ccccc6C(c6ccccc65)C4C3=O)cccc12 (stereo unspecified)	11%	-29%	?	3	·	-30%
Cc1ccc(NCC(O)C(O)C(O)CO)c(N=Nc2ccccc2)c1C (stereo unspecified)	?	11µM*	·	-3	-45%[12.7 µM]	?
Cc1cc(C)nc(NC(=O)CSc2nn(-c3ccccc3)c(=S)s2)n1	12%	79µM*	-9%	-4	?	?
O=C(Nc1ccccc1C(=O)N1CCCCC1)NC1CCCCC1	-3%	1%	4%	1	·	79µM*
CS(=O)(=O)c1ncc(Cl)c(C(=O)Nc2ccc3ccccc3c2)n1	41%	-36%	0%	5	10µM*	3%
SMILES	HP1b binding inh	BAZ2B inh	L3MBTL1 block	PI5P4K alpha inh	G9a block	JMJD2A Tudor inh
O=c1c(-c2cc(-c3ccccc3)nc3c2COc2ccccc2-3)coc2ccc(Cl)cc12	30%	-23%	·	·	4%[59 µM]	-12%
CCOc1cc(C2NC(=O)c3c(sc4c3CCN(C)C4)N2)ccc1OC(=O)c1ccc(F)cc1 (stereo unspecified)	24%	-1%	·	·	-30%[59 µM]	-11%
CC1(C)CC(=O)c2c(oc3c(Cl)cc(NS(=O)(=O)c4ccc(Cl)cc4)cc23)C1	25%	1%	·	·	6%[59 µM]	-14%
CCc1ccc(OCC(=O)N(Cc2ccc(C(C)C)cc2)C2CCS(=O)(=O)C2)cc1 (stereo unspecified)	19%	5%	·	·	6%[59 µM]	-7%
COc1cccc(CNc2ccccn2)c1O	26%	3%	-1%[2.29 µM]	-3	-2%[0.501 µM]	-18%
COc1ccc(Nc2nc(-c3ccccc3)c3cc(Br)ccc3n2)cc1	11%	?	·	·	13µM*	?
COc1cc(NS(=O)(=O)c2cc3[nH]c(=O)c(=O)[nH]c3cc2C)cc(OC)c1OC	67%	?	3%	-17	·	-27%
CCN(C(=O)CN1C(=O)NC2(CCCc3ccccc32)C1=O)c1ccc(F)cc1 (stereo unspecified)	29%	2%	-1%	0	-8%[12.7 µM]	-14%
CC(=O)NC1(C(F)(F)F)C(=O)Nc2c1c(=O)[nH]c(=O)n2Cc1ccco1 (stereo unspecified)	28%	-39%	·	-14	-20%[59 µM]	-20%
CCn1c(=O)c2sccc2n2c(CCC(=O)N3CCN(c4ccc(C(C)=O)cc4)CC3)nnc12	29%	1%	·	·	-4%[59 µM]	-12%
COc1ccccc1NC(=S)NNC(=O)c1ccccc1	25%	·	·	-1	·	-14%
CC1(C)Oc2ccc3ccc(=O)oc3c2/C(=C/Nc2cccc(O)c2)C1=O	?	?	·	-1	45µM*	40µM*
O=C(CCNS(=O)(=O)c1ccc2c(c1)CCCC(=O)N2)NCc1ccc(Cl)cc1	25%	8%[57.1 µM]	·	·	-4%[59 µM]	-10%
CCNc1ncc2nc(CCc3ccccc3)c(=O)n(C3CC3)c2n1	·	·	·	·	4%[0.501 µM]	·
Oc1ccccc1C1NN=C(c2ccccc2)S1 (stereo unspecified)	77%	18µM*	6%	2	·	-20%
Cc1ccc(C)c(-n2c(SCC(N)=O)nnc2-c2ccccn2)c1	24%	18µM*	?	-2	?	79µM*
COc1ccc(CNC(=O)c2cc3c(=O)n4cccc(C)c4nc3s2)cc1	8%	2%	·	·	-1%[59 µM]	-1%
CC(C)(C)c1ccc2c(c1)C(=O)c1ccccc1C2=O	?	32µM*	?	25	35µM*	45µM*
CCN(CC)c1ccc(NC(=O)CCNS(=O)(=O)c2ccc3c(c2)CCC(=O)N3)c(C)c1	?	35µM*	·	7	40µM*	?
O=C(CNC(=O)c1cccs1)Nc1ncccc1O	15%	56µM*	-9%	7	10%	-12%
Cc1c(NC(=O)c2ccc(Br)o2)cccc1-c1nc2ccccc2o1	17%	-3%	·	·	8%[59 µM]	-18%
CCCCOc1ccc(C(=O)Nc2onc3c2CCCC3)cc1	46%	2%	·	·	1%[59 µM]	-4%
